In the supplement of paper PMC10849652:
Of roughly 8,800 targets only a part is listed; those with a hit were picked by preference. About 0.5% of all pairs of compound and target were hits.

How the values were obtained:
Experiment in all cases: log2 fold change, soluble protein after heating vs DMSO (PISA); higher = thermal stabilisation; K562 lysate, 10 uM; active = over 0.2 and 3.5 SD of the protein, either way, in both replicates (recomputed)
[1] = compound: Cn1cc(CNCC2CCN(c3ncc(C(=O)NO)cn3)CC2)c2ccccc21 [quisinostat]
In short: (§1)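 To prepare the extract, K562 pellets were dounce-homogenised in PBS pH 7.4 with 1 mM MgCl2, giving crude material at 1 mg/mL protein. This was treated with 10 μM compound for 30 min, then heated in aliquots for 3 min over 48°C-58°C before pooling and addition of NP-40 to 0.5% at 4°C. Centrifugation at 21,000xg for 90 min left soluble protein in the supernatant, which TMTpro 16plex LC-MS/MS quantified with equalised channel sums. Results are log-two fold changes in thermal stability compared with solvent controls, from duplicates.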

[2] = compound: NC(=O)Nc1cc(-c2cccc(F)c2)sc1C(=O)N[C@H]1CCCNC1
In short: as §1

[3] = compound: NCC(=O)Nc1ccc(-n2nc(C(F)(F)F)cc2-c2ccc3c(ccc4ccccc43)c2)cc1
In short: as §1

[4] = compound: O=C1NC(=O)C(c2cnc3ccccn23)=C1c1cn2c3c(cc(F)cc13)CN(C(=O)N1CCCCC1)CC2
In short: as §1

[5] = compound: c1cn2cc(-c3ccc4cn[nH]c4c3)nc(Nc3ccc(N4CCOCC4)cc3)c2n1 [entospletinib]
In short: as §1

[6] = compound: Cc1cn(-c2cc(NC(=O)c3ccc(C)c(Nc4nccc(-c5cccnc5)n4)c3)cc(C(F)(F)F)c2)cn1 [nilotinib]
In short: as §1

[7] = compound: Cc1nc(Nc2n[nH]c3c2CN(C(=O)N[C@H](CN(C)C)c2ccccc2)C3(C)C)c2sccc2n1
In short: as §1

[8] = compound: Cc1nc(Nc2ncc(C(=O)Nc3c(C)cccc3Cl)s2)cc(N2CCN(CCO)CC2)n1 [dasatinib]
In short: as §1

[9] = compound: Cc1ncc(-c2ccnc(Nc3ccc(S(C)(=O)=O)cc3)n2)n1C(C)C
In short: as §1

[10] = compound: Cn1cc(-c2ccc3c(c2)CCN3C(=O)Cc2cccc(C(F)(F)F)c2)c2c(N)ncnc21
In short: as §1

[11] = compound: Cn1cncc1[C@@](N)(c1ccc(Cl)cc1)c1ccc2c(c1)c(-c1cccc(Cl)c1)cc(=O)n2C [tipifarnib]
In short: as §1

[12] = compound: NC1(c2ccc(-c3nc4ccn5c(=O)[nH]nc5c4cc3-c3ccccc3)cc2)CCC1
In short: as §1

[13] = compound: O=C(CCCCCCC(=O)Nc1ccccc1)NO [vorinostat]
In short: as §1

[14] = compound: O=C(O)c1ccc2c(c1)nc(Nc1cccc(Cl)c1)c1ccncc12 [silmitasertib]
In short: as §1

[15] = compound: NC(=O)c1cnc(N[C@@H]2CCCC[C@@H]2N)nc1Nc1cccc(-n2nccn2)c1
In short: as §1

Measured: log2 fold change

LRRC9 (UniProt Q6ZRR7)
Chain of UniProt Q6ZRR7 (Q6ZRR7 whole entry, looked up): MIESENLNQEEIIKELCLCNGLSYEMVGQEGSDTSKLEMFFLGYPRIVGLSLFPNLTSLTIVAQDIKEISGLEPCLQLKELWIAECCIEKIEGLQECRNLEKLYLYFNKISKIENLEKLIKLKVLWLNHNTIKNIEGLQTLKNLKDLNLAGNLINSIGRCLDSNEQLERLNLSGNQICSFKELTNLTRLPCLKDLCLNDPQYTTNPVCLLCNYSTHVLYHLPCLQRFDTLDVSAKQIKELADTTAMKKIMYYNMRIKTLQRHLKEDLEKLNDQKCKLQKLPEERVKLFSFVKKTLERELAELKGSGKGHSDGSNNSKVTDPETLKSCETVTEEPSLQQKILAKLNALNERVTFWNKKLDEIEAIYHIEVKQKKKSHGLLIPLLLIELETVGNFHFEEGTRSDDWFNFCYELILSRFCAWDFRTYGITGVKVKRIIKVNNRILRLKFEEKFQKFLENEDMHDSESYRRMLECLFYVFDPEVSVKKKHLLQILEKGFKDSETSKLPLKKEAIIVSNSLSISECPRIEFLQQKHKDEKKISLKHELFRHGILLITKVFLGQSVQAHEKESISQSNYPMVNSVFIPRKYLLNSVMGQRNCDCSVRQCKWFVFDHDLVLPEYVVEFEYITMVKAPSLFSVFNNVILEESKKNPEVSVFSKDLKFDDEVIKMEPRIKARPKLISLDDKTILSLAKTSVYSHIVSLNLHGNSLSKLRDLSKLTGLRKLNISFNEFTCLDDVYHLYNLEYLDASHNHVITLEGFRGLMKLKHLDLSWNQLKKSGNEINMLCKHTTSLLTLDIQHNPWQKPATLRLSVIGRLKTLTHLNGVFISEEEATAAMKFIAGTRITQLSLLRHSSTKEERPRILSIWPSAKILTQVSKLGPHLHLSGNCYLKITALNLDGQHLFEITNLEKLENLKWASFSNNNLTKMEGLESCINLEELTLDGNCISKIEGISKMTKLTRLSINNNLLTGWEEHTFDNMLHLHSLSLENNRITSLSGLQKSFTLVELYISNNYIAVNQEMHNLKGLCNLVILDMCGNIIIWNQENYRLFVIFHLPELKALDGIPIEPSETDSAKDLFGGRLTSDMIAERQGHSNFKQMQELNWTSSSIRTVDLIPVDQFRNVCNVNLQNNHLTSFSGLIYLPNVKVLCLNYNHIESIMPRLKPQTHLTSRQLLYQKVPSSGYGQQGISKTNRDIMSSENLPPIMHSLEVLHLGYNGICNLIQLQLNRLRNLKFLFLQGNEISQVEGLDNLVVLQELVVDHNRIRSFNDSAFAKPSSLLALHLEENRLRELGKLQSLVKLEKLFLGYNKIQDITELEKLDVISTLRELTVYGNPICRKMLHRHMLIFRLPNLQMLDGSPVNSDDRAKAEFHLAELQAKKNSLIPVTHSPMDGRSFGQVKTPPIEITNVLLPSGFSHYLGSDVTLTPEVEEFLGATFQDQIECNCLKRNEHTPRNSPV
inactive: [1] -0.171 | [2] -0.038 | [3] 0.106 | [4] -0.034 | [5] 0.011

KIF26A (UniProt Q9ULI4)
inactive: [6] 0.035 | [7] -0.013 | [8] 0.003 | [9] 0.01 | [10] 0.014 | [1] -0.092 | [11] 0.226 | [2] -0.078 | [12] -0.091 | [3] -0.01 | [13] -0.178 | [14] 0.068 | [4] -0.016 | [5] 0.057

MED25 isoform 3 (UniProt Q71SY5)
active: [13] -0.294
inactive: [6] 0.132 | [7] 0.026 | [8] -0.039 | [9] 0.097 | [10] -0.017 | [1] -0.008 | [11] -0.024 | [2] 0.029 | [15] -0.013 | [12] -0.073 | [14] 0.021 | [4] 0.024 | [5] 0.127

LEPROT (UniProt O15243)
Chain of UniProt O15243 (O15243 whole entry, looked up): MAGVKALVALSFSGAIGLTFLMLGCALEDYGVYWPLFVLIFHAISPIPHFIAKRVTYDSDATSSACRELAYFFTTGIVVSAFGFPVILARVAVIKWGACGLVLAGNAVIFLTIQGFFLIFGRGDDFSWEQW
active: [13] -0.641
inactive: [1] -0.089 | [2] 0.092 | [15] -0.147 | [12] 0.024 | [14] 0.167 | [4] -0.007 | [5] 0.115

MRPL22 (UniProt Q9NWU5)
active: [13] -0.687
inactive: [6] 0.04 | [7] 0.017 | [9] 0.03 | [1] 0.025 | [11] -0.003 | [2] -0.001 | [15] -0.073 | [12] 0.081 | [14] 0.001 | [4] -0.007

MBTPS1 (UniProt Q14703)
inactive: [8] 0.106 | [10] -0.101 | [1] -0.053 | [2] 0.026 | [12] -0.045 | [3] 0.17 | [13] 0.116 | [14] -0.023 | [4] -0.044 | [5] 0.094

MEX3A (UniProt A1L020)
Chain of UniProt A1L020 (A1L020 whole entry, looked up): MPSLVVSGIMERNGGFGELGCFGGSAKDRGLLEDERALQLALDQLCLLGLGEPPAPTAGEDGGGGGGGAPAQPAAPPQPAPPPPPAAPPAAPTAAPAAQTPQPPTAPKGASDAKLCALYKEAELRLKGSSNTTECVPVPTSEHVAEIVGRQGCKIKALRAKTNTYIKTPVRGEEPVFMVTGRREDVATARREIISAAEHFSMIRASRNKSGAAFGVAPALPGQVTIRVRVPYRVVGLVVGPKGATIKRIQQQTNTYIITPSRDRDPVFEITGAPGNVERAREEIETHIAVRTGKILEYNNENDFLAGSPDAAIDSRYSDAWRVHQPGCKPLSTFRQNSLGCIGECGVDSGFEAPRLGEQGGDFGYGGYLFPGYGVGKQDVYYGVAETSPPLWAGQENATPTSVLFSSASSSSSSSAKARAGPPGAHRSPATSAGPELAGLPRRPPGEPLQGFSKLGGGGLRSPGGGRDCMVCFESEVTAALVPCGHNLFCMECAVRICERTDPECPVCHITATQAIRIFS
inactive: [6] 0.026 | [7] -0.069 | [8] -0.029 | [9] -0.137 | [10] -0.084 | [11] 0.211 | [3] -0.106

MAPK3 (UniProt H0YEX6)
inactive: [6] -0.522 | [7] 0.646 | [9] 0.12 | [11] 0.097

MAPKAP1 (UniProt Q9BPZ7)
Chain of UniProt Q9BPZ7 (Q9BPZ7 whole entry, looked up): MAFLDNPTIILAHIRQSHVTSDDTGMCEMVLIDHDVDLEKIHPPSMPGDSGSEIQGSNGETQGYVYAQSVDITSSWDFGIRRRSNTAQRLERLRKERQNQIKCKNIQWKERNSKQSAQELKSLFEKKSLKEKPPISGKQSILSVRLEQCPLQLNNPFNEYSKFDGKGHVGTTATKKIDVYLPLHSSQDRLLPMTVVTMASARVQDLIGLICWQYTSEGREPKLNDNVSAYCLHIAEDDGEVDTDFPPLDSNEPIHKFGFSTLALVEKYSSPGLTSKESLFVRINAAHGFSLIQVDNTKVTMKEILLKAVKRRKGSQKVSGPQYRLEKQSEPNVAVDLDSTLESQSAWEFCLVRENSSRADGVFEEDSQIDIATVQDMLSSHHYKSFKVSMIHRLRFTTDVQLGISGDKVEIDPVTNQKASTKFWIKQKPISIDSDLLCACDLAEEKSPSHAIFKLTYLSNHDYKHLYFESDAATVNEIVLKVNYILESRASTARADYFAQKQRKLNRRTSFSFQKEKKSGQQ
inactive: [6] 0.105 | [7] -0.118 | [8] -0.085 | [9] 0.083 | [10] -0.003 | [1] -0.087 | [11] -0.056 | [2] 0.042 | [12] -0.093 | [13] -0.111 | [14] 0.187 | [4] -0.018 | [5] -0.157

LRRIQ1 (UniProt Q96JM4)
inactive: [1] -0.518 | [2] 0.242 | [15] 0.019 | [3] 0.056
active: [4] 0.754

MEGF8 (UniProt Q7Z7M0)
inactive: [8] -0.059 | [10] -0.003 | [1] 0.047 | [2] -0.073 | [12] -0.073 | [13] 0.05 | [14] -0.062 | [4] 0.02 | [5] -0.048

KIF18B (UniProt Q86Y91)
inactive: [8] 0.073 | [10] 0.076 | [1] -0.025 | [2] 0.17 | [15] 0.025 | [4] -0.098 | [5] -0.035

KRAS isoform 2 (UniProt P01116)
inactive: [8] -0.029 | [10] -0.025 | [1] 0.018 | [2] 0.001 | [15] -0.046 | [12] 0.036 | [13] 0.068 | [14] -0.015 | [4] -0.045 | [5] -0.129

MAST2 (UniProt Q6P0Q8)
Chain of UniProt Q6P0Q8 (Q6P0Q8 whole entry, looked up): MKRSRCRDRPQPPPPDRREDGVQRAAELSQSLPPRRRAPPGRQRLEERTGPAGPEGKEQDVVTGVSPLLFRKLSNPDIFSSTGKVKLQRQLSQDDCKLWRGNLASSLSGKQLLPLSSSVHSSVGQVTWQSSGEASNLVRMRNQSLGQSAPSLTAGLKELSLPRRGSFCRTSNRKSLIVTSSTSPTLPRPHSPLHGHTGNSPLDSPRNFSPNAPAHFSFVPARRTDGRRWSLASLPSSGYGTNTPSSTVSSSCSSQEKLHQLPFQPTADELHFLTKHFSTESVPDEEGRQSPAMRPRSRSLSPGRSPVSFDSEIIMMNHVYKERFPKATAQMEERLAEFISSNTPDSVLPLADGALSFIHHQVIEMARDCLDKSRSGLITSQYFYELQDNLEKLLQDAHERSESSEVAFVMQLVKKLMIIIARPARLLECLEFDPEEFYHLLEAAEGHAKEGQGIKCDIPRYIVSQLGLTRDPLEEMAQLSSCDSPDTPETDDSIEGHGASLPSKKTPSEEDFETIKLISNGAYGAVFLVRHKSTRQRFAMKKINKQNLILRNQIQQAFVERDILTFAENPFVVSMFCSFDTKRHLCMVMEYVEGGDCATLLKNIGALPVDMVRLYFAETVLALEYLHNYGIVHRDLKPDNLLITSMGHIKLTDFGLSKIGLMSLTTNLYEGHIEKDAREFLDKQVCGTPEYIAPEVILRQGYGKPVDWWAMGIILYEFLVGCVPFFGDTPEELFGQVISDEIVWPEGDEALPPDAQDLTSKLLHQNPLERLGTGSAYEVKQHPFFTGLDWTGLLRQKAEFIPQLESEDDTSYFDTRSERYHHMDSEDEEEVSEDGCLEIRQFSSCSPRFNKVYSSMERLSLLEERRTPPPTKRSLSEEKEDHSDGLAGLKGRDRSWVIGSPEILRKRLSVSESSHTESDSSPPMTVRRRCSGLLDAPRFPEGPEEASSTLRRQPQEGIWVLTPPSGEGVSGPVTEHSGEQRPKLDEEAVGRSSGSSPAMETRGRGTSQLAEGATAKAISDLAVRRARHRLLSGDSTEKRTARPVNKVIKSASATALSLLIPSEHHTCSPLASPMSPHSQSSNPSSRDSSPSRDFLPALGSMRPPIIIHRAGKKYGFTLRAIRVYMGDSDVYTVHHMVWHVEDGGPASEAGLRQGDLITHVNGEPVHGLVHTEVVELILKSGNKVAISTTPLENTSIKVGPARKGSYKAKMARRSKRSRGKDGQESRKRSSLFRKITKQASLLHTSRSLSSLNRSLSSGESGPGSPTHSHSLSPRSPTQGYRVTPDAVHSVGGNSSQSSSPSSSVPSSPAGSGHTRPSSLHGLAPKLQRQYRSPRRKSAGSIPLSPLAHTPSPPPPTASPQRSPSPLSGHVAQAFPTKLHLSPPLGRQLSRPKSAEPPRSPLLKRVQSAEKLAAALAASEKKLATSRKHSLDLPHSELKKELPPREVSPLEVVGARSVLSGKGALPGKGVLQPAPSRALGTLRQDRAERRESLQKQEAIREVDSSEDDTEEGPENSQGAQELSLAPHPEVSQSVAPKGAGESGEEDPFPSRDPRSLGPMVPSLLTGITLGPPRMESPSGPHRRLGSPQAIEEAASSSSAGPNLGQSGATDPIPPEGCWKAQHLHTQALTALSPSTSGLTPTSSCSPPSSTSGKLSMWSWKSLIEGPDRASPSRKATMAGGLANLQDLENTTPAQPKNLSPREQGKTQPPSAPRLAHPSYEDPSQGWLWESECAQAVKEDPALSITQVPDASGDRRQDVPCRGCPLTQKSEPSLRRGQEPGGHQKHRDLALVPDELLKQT
inactive: [8] 0.049 | [10] 0.044 | [1] -0.024 | [2] 0.047 | [15] -0.005 | [12] -0.036 | [3] 0.062 | [13] -0.166 | [14] 0.055 | [4] -0.013 | [5] -0.189

KRI1 (UniProt Q8N9T8)
active: [13] -0.285
inactive: [6] -0.099 | [7] 0.02 | [8] -0.025 | [9] 0 | [10] -0.014 | [1] -0.125 | [11] -0.073 | [2] -0.006 | [12] 0.06 | [3] 0.085 | [14] -0.023 | [4] -0.007 | [5] -0.07

MANEA (UniProt Q5SRI9)
inactive: [8] -0.003 | [10] 0.046 | [1] 0.046 | [2] 0.05 | [15] 0.01 | [12] -0.044 | [3] 0 | [13] 0.217 | [14] -0.103 | [4] -0.047 | [5] 0.055

MPP5 (UniProt Q8N3R9)
inactive: [6] 0.015 | [7] -0.013 | [8] 0.028 | [9] -0.069 | [10] 0.009 | [1] -0.052 | [11] 0.142 | [2] 0.002 | [12] -0.053 | [3] 0.015 | [13] 0.016 | [14] -0.1 | [4] 0 | [5] 0.013

KLC1 isoform 10 (UniProt Q07866)
inactive: [12] -0.159 | [13] -0.144 | [14] -0.165 | [5] -0.171

LYN isoform 2 (UniProt P07948)
Chain of UniProt P07948 (P07948 whole entry, looked up): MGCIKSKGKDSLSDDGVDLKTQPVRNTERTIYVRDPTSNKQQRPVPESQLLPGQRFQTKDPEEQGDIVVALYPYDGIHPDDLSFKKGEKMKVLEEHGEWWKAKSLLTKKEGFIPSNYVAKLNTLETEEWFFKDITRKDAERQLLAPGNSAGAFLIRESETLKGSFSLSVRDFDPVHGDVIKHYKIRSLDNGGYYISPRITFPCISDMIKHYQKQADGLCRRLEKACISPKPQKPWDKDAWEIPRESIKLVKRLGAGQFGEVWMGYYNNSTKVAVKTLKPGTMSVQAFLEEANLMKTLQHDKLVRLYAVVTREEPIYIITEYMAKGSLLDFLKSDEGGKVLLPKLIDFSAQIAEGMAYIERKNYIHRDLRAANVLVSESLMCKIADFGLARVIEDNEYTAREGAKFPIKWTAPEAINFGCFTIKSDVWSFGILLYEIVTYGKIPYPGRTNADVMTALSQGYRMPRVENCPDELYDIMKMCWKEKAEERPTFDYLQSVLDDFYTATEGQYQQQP
inactive: [6] 0.125 | [7] 0.143 | [8] 0.438 | [9] 0.257 | [10] 0.061 | [1] -0.111 | [11] -0.615 | [2] 0.748 | [12] -0.053 | [13] -0.118 | [14] 0.049 | [4] -0.31 | [5] 0.129
